In PubChem BioAssay (Tox21):
Inconclusive results are not listed. Calls of active or inactive are those of the source. Calls follow the shape of the dose curve; as a rule, active = well fitted cell-killing curve with a large enough effect in the repeat runs; inconclusive = weak or mixed curves, or effect the other way; inactive = no such curve, though single readings can be large or run the other way.

Experiment: qHTS assay to identify small molecule antagonists of the thyroid receptor (TR) signaling pathway - cell viability counter screen (AID 743064); also: nearly all actives have a fitted effect of over 50% in size
Settings: GH3.TRE-Luc viability, CellTiter-Fluor, 24 h; series mostly up to 70.3 µM; activity change, negative = cytotoxic: at the top concentration
Method in brief: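 Counter screen for cytotoxicity: compound plus T3 (1 nM final) on GH3.TRE-Luc cells, 23.5 h at 37 °C, then fluorescence viability readout with CellTiter-Fluor.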
% is scaled to controls: 0 for no effect and ±100 for the full control effect; potency is read from the fitted curve at half-maximal effect.

SMILES	activity change, negative = cytotoxic	Potency
CN[C@@H]1CCc2[nH]c3ccc(C(N)=O)cc3c2C1	6.92% (inactive)	–
CCOc1cc(-c2nccc3cc(OC)c(OC)cc23)cc(OCC)c1OCC	–	29.8 µM (active)
CCOC(=O)[C@H](CCc1ccccc1)N[C@@H](C)C(=O)N1CC2(C[C@H]1C(=O)O)SCCS2	-15.2% (inactive)	–
CN1[C@@H]2CCC[C@H]1CC(NC(=O)c1nn(C)c3ccccc13)C2 (some centres not stated)	4.03% (inactive)	–
O=C(O[C@H]1CN2CCC1CC2)N1CCc2ccccc2[C@@H]1c1ccccc1	–	23.7 µM (active)
CCC[C@@]1(CCc2ccccc2)CC(O)=C([C@H](CC)c2cccc(NS(=O)(=O)c3ccc(C(F)(F)F)cn3)c2)C(=O)O1	-21.8% (inactive)	–
COC1=C(C(=O)O)N2C(=O)[C@@H](NC(=O)[C@H](N)C3=CCC=CC3)[C@H]2SC1	8.78% (inactive)	–
CCCCCCCCCCCCCCCCCC(=O)[O][Al]	29.3% (inactive)	–
CCNC(=O)[C@@H]1CCCN1C(=O)[C@H](CCCN=C(N)N)NC(=O)[C@H](CC(C)C)NC(=O)[C@@H](Cc1c[nH]c2ccccc12)NC(=O)[C@H](Cc1ccc(O)cc1)NC(=O)[C@H](CO)NC(=O)[C@H](Cc1c[nH]c2ccccc12)NC(=O)[C@H](Cc1cnc[nH]1)NC(=O)[C@@H]1CCC(=O)N1	–	1.5 µM (active)
C/C=C(/CC[C@@H](C)[C@H]1CC[C@H]2C3=CC[C@H]4[C@H](C)[C@@H](O)CC[C@]4(C)[C@H]3CC[C@]12C)C(C)C	-18.6% (inactive)	–
O=C(Nc1ccc(Br)cc1)c1cc(Br)c(Br)s1	–	18.8 µM (active)
COc1ccccc1N1CCN(CCCC(=O)c2ccc(F)cc2)CC1	-28% (inactive)	–
